The nature of assay [1]: qHTS profiling for inhibitors of Plasmodium falciparum proliferation (AID 504749). Also: nearly all actives have a fitted effect of over 60% in size.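 As to activity, negative = inhibition: 0% = DMSO vehicle and full inhibition = artemisinin control.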 Conditions: P. falciparum in erythrocytes, SYBR Green DNA, 72 h. The method in brief: (§1)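 Fluorescence of SYBR Green-bound parasite DNA, read at 485/535 nm, served as the growth measure. Infected erythrocytes were cultured with compound 72 h; artemisinin (0.29 uM) and DMSO wells defined the normalization range.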

In assay [2] the test system is 3D7. The description is as above. To be noted: P. falciparum in erythrocytes, SYBR Green DNA, 72 h; series mostly up to 28.7 µM. Summed up:
as §1

Assay [3] relates to 7G8. The description is as above. Conditions: P. falciparum in erythrocytes, SYBR Green DNA, 72 h; series mostly up to 28.7 µM. Summed up:
as §1

The test system of assay [4] is AA1029. The description is as above. Conditions: P. falciparum in erythrocytes, SYBR Green DNA, 72 h; series mostly up to 28.7 µM. Summed up: as §1
The test system of assay [5] is AS120. The description is as above. Conditions: P. falciparum in erythrocytes, SYBR Green DNA, 72 h; series mostly up to 28.7 µM. Summed up:
as §1

Assay [6] has as its system ATS189. The assay is described as above. To be noted: P. falciparum in erythrocytes, SYBR Green DNA, 72 h; series mostly up to 28.7 µM. Summed up: as §1
Assay [7] has as its system ATS95. Described as above. Conditions: P. falciparum in erythrocytes, SYBR Green DNA, 72 h; series mostly up to 28.7 µM. The method in brief:
as §1

For assay [8], the system named is C2A. The description is as above. To be noted: P. falciparum in erythrocytes, SYBR Green DNA, 72 h; series mostly up to 28.7 µM. The method in brief: as §1
[9] abbreviates: at 28.7 µM (top of the series), parasite line A.
The mark [10] stands for this setting: at 28.7 µM (top of the series), parasite line B.

Inconclusive results are not listed. Unmarked numbers belong to inactive results. Activity calls are given as the source filed them. Calls follow the shape of the dose curve; as a rule, active = well fitted inhibition curve with a large enough effect; inconclusive = small, poorly fitted or top-dose-only effect; inactive = flat fitted curve, though single readings scatter.

The text below walks through data of PubChem BioAssay (NCATS).
Potency is read from the fitted curve at half-maximal effect.

`CC(C(=O)O)c1ccc(N2Cc3ccccc3C2=O)cc1` (stereo not given): the results for the activity, negative = inhibition in assay [1] (setting [9]) and in assay [1] (setting [10]) were 8.3% and 10.3%, respectively. The Potency entry in assay [2], in assay [3], in assay [4], in assay [5], in assay [6] and in assay [7] was “inactive” throughout. Also, the Potency result in assay [8] is “inactive”.
Turning to `CC1=C(/C=C/C(C)=C/C=C/C(C)=C/C=C/C=C(C)/C=C/C=C(C)/C=C/C2=C(C)C(=O)CCC2(C)C)C(C)(C)CCC1=O`, the activity, negative = inhibition in assay [1] (setting [9]) is -4.18%; in assay [1] (setting [10]) it was 4.39%. In addition, the Potency entry in assay [2], in assay [3], in assay [4], in assay [5], in assay [6] and in assay [7] was “inactive” in each case. Moreover, the Potency result in assay [8] was “inactive”.
Consider `CCCCCCCCCCCCCCCC(=O)OCC(COC(=O)CCCCCCCCCCCCCCC)OC(=O)CCCCCCCCCCCCCCC`, for which the activity, negative = inhibition in assay [1] (setting [9]) is -0.409%; in assay [1] (setting [10]), 9.45%. For the same compound, the Potency entry in assay [2], in assay [3], in assay [4], in assay [5], in assay [6] and in assay [7] was “inactive” throughout. The Potency entry in assay [8] was “inactive”.
Consider `CC(C)(C)C(=O)OCOC(=O)[C@@H]1N2C(=O)[C@@H](N=CN3CCCCCC3)[C@H]2SC1(C)C`, for which the activity, negative = inhibition is 1.15% in assay [1] (at 12.8 µM (top of the series), parasite line A) and 5.1% in assay [1] (at 12.8 µM (top of the series), parasite line B). Further, the Potency entry in assay [2], in assay [3], in assay [4], in assay [5], in assay [6] and in assay [7] was “inactive” in each case. The Potency result in assay [8] is “inactive”.
As for `CCCCC(C)(O)C/C=C/[C@H]1[C@H](O)CC(=O)[C@@H]1CCCCCCC(=O)OC` (stereo not given in full), the activity, negative = inhibition in assay [1] (setting [9]) was 0.758%; in assay [1] (setting [10]), 3.16%. Moreover, the Potency result in assay [2], in assay [3], in assay [4], in assay [5], in assay [6] and in assay [7] was “inactive” each time. Further, the Potency entry in assay [8] is “inactive”.
As to `COC(=O)[C@H]1[C@H]2C[C@@H]3c4[nH]c5ccccc5c4CCN3C[C@H]2C[C@@H](OC(=O)c2cc(OC)c(OC)c(OC)c2)[C@@H]1OC`, the Potency in assay [1] (parasite line A) is 0.355 µM (active); in assay [1] (parasite line B), 0.631 µM (active); in assay [2], 0.891 µM (active); in assay [3] it was 0.0501 µM (active); in assay [4], 0.282 µM (active); in assay [5] it was 0.199 µM (active). Further, the values for the Potency in assay [6], in assay [7] and in assay [8] were 0.708 µM (active), 0.398 µM (active) and 0.282 µM (active), respectively.
`CCC(=O)NCCC1CCc2ccc3c(c21)CCO3` (stereo not given): the activity, negative = inhibition in assay [1] (setting [9]) is 6.95%; in assay [1] (setting [10]), 0.538%. The Potency entry in assay [2], in assay [3], in assay [4], in assay [5], in assay [6] and in assay [7] was “inactive” in each case. Besides, the Potency entry in assay [8] was “inactive”.
Regarding `COC(=O)C1=C(C#N)NC(C)=C(C(=O)OC(C)C)C1c1cccc([N+](=O)[O-])c1` (stereo not given), the Potency is 8.91 µM (active) in assay [1] (parasite line A); 11.2 µM (active) in assay [1] (parasite line B); 8.91 µM (active) in assay [2]; 10 µM (active) in assay [3]; 11.2 µM (active) in assay [4]; 8.91 µM (active) in assay [5]. For the same compound, the Potency in assay [6], in assay [7] and in assay [8] was 11.2 µM (active) each time.
As for `Cc1cn([C@H]2C[C@H](O)[C@@H](CO)O2)c(=O)[nH]c1=O`, the activity, negative = inhibition was 4.1% in assay [1] (setting [9]) and -3.41% in assay [1] (setting [10]). The Potency entry in assay [2], in assay [3], in assay [4], in assay [5], in assay [6] and in assay [7] was “inactive” throughout. For the same compound, the Potency result in assay [8] was “inactive”.
`CCCCCCOc1ccc(C(=N)N(CCCC)CCCC)c2ccccc12`: the Potency in assay [1] (parasite line A) was 7.08 µM (active); in assay [2], 5.01 µM (active); in assay [3] it was 4.47 µM (active); in assay [6], 10 µM (active); in assay [8] it was 11.2 µM (active).
Consider `C=C1C(=CC=C2CCC[C@@]3(C)[C@@H]2CC[C@H]3[C@H](C)CCCC(C)C)C[C@@H](O)C[C@@H]1O`, for which the Potency in assay [2] is 11.2 µM (active); in assay [3], 10 µM (active); in assay [8], 10 µM (active). For the same compound, the Potency result in assay [4] is “inactive”.
For `CC[C@@]1(O)C(=O)OCc2c1cc1n(c2=O)Cc2cc3c([N+](=O)[O-])cccc3nc2-1`, the Potency was 4.47 µM (active) in assay [1] (parasite line A); 5.01 µM (active) in assay [2]; 5.01 µM (active) in assay [3]; 7.08 µM (active) in assay [4]; 5.01 µM (active) in assay [5]; 7.94 µM (active) in assay [6]. For the same compound, the Potency in assay [7] was 5.01 µM (active); in assay [8], 7.94 µM (active).
Turning to `CCN(CC)CCOc1ccc(-c2nc3cc(Cl)ccc3s2)cc1`, the Potency in assay [3] was 11.2 µM (active). Besides, the Potency result in assay [5] and in assay [6] was “inactive” each time.
With `CO[C@H](C(=O)[C@@H](O)[C@@H](C)O)C1Cc2cc3cc(O[C@H]4C[C@@H](O[C@H]5C[C@@H](O)[C@H](O)[C@@H](C)O5)[C@@H](O)[C@@H](C)O4)c(C)c(O)c3c(O)c2C(=O)[C@H]1O[C@H]1C[C@@H](O[C@H]2C[C@@H](O[C@H]3C[C@](C)(O)[C@H](O)[C@@H](C)O3)[C@H](O)[C@@H](C)O2)[C@H](O)[C@@H](C)O1` (stereo not given in full), the Potency is 0.112 µM (active) in assay [1] (parasite line A); 0.251 µM (active) in assay [1] (parasite line B); 0.112 µM (active) in assay [2]; 0.0447 µM (active) in assay [3]; 0.112 µM (active) in assay [4]; 0.141 µM (active) in assay [5]. For the same compound, the results for the Potency in assay [6], in assay [7] and in assay [8] were 0.158 µM (active), 0.126 µM (active) and 0.224 µM (active), respectively.
